Among all 200,000 compounds or so, about 4,500 (2.2%) were called active. Not shown: some 12% with an inconclusive outcome. Many of the other results were omitted from the sample, so actives are more common in it than they were. Unmarked numbers belong to inactive results. Calls follow the shape of the dose curve; as a rule, active = well fitted inhibition curve with a large enough effect; inconclusive = small, poorly fitted or top-dose-only effect, or effect the other way; inactive = flat fitted curve, though single readings scatter.
Potency is read from the fitted curve at half-maximal effect.

In this test the target is Cruzipain (Trypanosoma cruzi) (UniProt P25779). In words: qHTS Assay for Promiscuous and Specific Inhibitors of Cruzain (without detergent). Also: nearly all actives have a fitted effect of over 40% in size. Particulars: purified cruzain, Z-FR-AMC fluorescence, no detergent. The procedure: Cruzain is a cysteine protease from the tropical parasite Trypanosoma cruzi. Dual qHTS experiment was performed against the NCGC compound collection in order to 1) identify novel inhibitors of the enzyme and 2) profile the compound collection for promiscuous inhibitors operating via colloidal aggregation (by performing detergent-free and detergent-containing comparison screens). Cruzain was assayed by the use of fluorogenic coumarin-based substrate Z-FR-AMC: proteolytic cleavage releases AMC, whose fluorescence is measured at 360 nm excitation and 450 nm emission. Purified cruzain was supplied by the labs of Prof. James McKerrow and Brian Shoichet, UC San Francisco.
Chain of Cruzipain (Trypanosoma cruzi) (P25779 123-467 limits assumed): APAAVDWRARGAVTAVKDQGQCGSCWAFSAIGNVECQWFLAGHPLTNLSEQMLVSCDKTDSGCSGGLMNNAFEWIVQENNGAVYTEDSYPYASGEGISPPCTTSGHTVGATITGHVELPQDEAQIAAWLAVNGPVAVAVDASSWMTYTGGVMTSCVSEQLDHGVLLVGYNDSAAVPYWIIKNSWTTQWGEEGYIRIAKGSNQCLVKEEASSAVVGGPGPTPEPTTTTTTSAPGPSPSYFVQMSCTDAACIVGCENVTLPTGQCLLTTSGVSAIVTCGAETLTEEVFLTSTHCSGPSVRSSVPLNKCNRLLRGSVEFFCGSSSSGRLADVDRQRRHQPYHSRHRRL
This assay had 0.00005% Triton X-100 concentration. See also releated assay "qHTS Assay for Promiscuous and Specific Inhibitors of Cruzain (with detergent)" with 0.01% Triton X-100.
See following references for additional details:
Assay Provider: Shoichet, Brian; University of California, San Fancisco
Screening Center PI: Austin, C.P.
Screening Center: NIH Chemical Genomics Center [NCGC]
Buffer: 100 mM Sodium Acetate, pH 5.5, 5 mM DTT, Triton X-100 concentration: 0.01%.
Buffer in columns 3 and 4 as negative control (no enzyme).
Substrate solution: 2 uM final concentration of Z-FR-AMC (catalog number I-1160, Bachem) dispensed throughout the plate.
Enzyme: 1.5 nM Cruzain final concentration in columns 1, 2, 5-48. Column 1 is neutral (100% activity). Column 2 contained titration of covalent inhibitor K11777, starting concentration 1 mM, then 1:2 dilution in duplicate).
Three uL of enzyme or buffer were dispensed to 1536-well Greiner black solid bottom plates. Compounds and controls (23 nL) were transferred via Kalypsys PinTool. The plates were incubated for 15 min at room temperature, and then 1 uL of substrate solution was added to start the reaction. The plates were immediately transferred to and read 4 times every 30 seconds for 2 min on ViewLux High-throughput CCD imager (Perkin-Elmer) using 360 nm excitation and 450 nm emission fluorescence protocol. The fluorescence intensity difference between the third and the first time points (time lapse of 60 seconds) was used to compute reaction progress.
In general terms: qHTS replaces the single test concentration by a dilution series.
`COc1ccc(C2CC(c3ccccc3)=NN2C(=O)CSc2nccc(=O)[nH]2)cc1` (stereo unspecified): the max response, negative = inhibition is -19%.

`COc1cc(OC)c(/C=N/NC(=O)c2ccc([N+](=O)[O-])cc2)cc1Br`: the max response, negative = inhibition was -5.61%.

Regarding `CCCCN(C)CCC(=O)Nc1ccc(Cl)cc1`, the max response, negative = inhibition was -0.803%.

In the case of `Cc1ccc(C(=O)COC(=O)C(Cc2c[nH]c3ccccc23)NC(=O)c2ccc(Br)cc2)cc1` (stereo unspecified), the Potency was 12.6 µM (active).

Turning to `Cc1ccc(NC(=O)c2ccc3[nH]c(C)cc(=O)c3c2)c(C)c1`, the max response, negative = inhibition was -6.14%.

Regarding `Cc1nc(-c2ccccc2)sc1C(=O)/C=C/c1ccccc1`, the max response, negative = inhibition is 3.75%.

For the compound `Cc1cnc(C(=O)OCC(=O)Nc2ccc(Cl)cc2Cl)cn1`, the max response, negative = inhibition was -17.8%.

Turning to `Cc1ccc(Cn2c(=O)n(CCCC(=O)NCc3ccccc3Cl)c(=O)c3ccccc32)cc1`, the max response, negative = inhibition is 3.97%.

As for `CN(C)c1ccc(-n2cccc2/C=C2/SC(=Nc3ccc(F)cc3)NC2=O)cc1`, the Potency is 10 µM (active).

Regarding `CCOC(=O)C1CCN(C(=O)CSc2c3c(nc4ccc(Cl)cc24)CCCC3)CC1`, the max response, negative = inhibition is -19.6%.

For `CCOc1ccc(Nc2nc3c(S(=O)(=O)c4cccc(Cl)c4)nnn3c3ccsc23)cc1`, the max response, negative = inhibition is 3.27%.

In the case of `Cc1ccc(Cl)cc1N(C)C(=O)Cn1nc(Cc2cccnc2)c2ccccc2c1=O`, the max response, negative = inhibition is 14.5%.

As to `O=C(NCCOc1ccccc1)c1ccccc1`, the max response, negative = inhibition was -3.94%.

Regarding `CC(=O)Oc1ccc(C)cc1N1C(=O)c2ccc(C(=O)O)cc2C1=O`, the max response, negative = inhibition was -6.79%.

On to `Cc1nn(-c2ccc(N3CCCCC3)nn2)c(C)c1CCC(=O)NCc1ccccc1F`, for which the max response, negative = inhibition was -5.41%.

Take `Cc1ccc(-c2nc(SCc3ccc(Br)cc3)n3[nH]c(=O)cc3n2)cc1`: the max response, negative = inhibition is -0.81%.

As for `CC(C)C[C@H](NC(=O)[C@@H]1O[C@H]1C(=O)O)C(=O)NCCCCN=C(N)N`, the Potency is 0.0316 µM (active).

`COc1ccc(NC(=O)CSc2nccn2Cc2ccc3c(c2)OCO3)cc1`: the max response, negative = inhibition is -5.6%.

For the compound `COc1cccc(N2CC(NC(=O)/C=C\c3ccccc3)CC2=O)c1` (stereo unspecified), the max response, negative = inhibition is -5.97%.

With `O=C(CSc1nc2ccccc2nc1Cc1ccccc1)N1CCCCC1`, the max response, negative = inhibition was -0.222%.

Regarding `O=C(N/N=C/c1cc([N+](=O)[O-])ccc1O)/C(=C\c1cccs1)NC(=O)c1ccccc1`, the Potency is 20 µM (active).

Turning to `O=C(COC(=O)/C(=C/c1cccs1)c1cccs1)NCc1ccccc1Cl`, the max response, negative = inhibition is 3.79%.

Consider `c1ccc(-c2nnc(SCc3nc4ccccc4[nH]3)o2)cc1`, for which the Potency was 12.6 µM (active).

For the compound `CC(NC(=S)Nc1ccc(S(N)(=O)=O)cc1)c1ccc2c(c1)OCO2` (stereo unspecified), the max response, negative = inhibition was -22.3%.

On to `CCc1ccc(NC(=O)CN2C(=O)C(c3ccccc3)=NC23CCCCCC3)cc1`, for which the max response, negative = inhibition was -25.9%.

`O=S(=O)(c1ccc(Cl)cc1)c1nnn2c1nc(NC1CCCC1)c1sccc12`: the max response, negative = inhibition is 1.8%.

In the case of `Cc1ccc(-n2ncc(C(=O)N(C)Cc3ccccc3)c2-n2cccc2)cc1`, the max response, negative = inhibition is 19.8%.

With `CC(=O)Nc1ccc(S(=O)(=O)NCC2CCC(C(=O)NCCc3ccccc3)CC2)cc1` (stereo unspecified), the max response, negative = inhibition is -2.5%.

In the case of `CCCCCCC(=O)Nc1nc(C)c(-c2csc(Nc3cc(Cl)ccc3OC)n2)s1`, the Potency is 3.16 µM (active).

Consider `COc1cc(NC(=O)CCNC(=O)Cn2ccc3ccccc3c2=O)cc(OC)c1OC`, for which the max response, negative = inhibition was -10.9%.

For the compound `CCc1cccc(NC(=O)CN(c2ccc(C)c(C)c2)S(=O)(=O)c2ccsc2C(=O)OC)c1`, the max response, negative = inhibition was -9.83%.

Take `COc1ccc(-c2c(C)cc3oc(=O)cc(-c4ccccc4)c3c2C)cc1OC`: the max response, negative = inhibition was -25.9%.

Consider `O=C(Nc1ccc2c(c1)OCO2)c1cc(-c2cccc(Cl)c2)on1`, for which the max response, negative = inhibition was -7.12%.

Regarding `NS(=O)(=O)c1ccc(N=Cc2ccc(Br)s2)cc1`, the max response, negative = inhibition is -5.17%.

In the case of `CCOC(=O)c1csc(NC(=O)Nc2cccc(OC)c2)n1`, the max response, negative = inhibition was 8.19%.

In the case of `c1ccc(CSc2nnc(-c3ccco3)n2Cc2ccccc2)cc1`, the max response, negative = inhibition was -8.71%.

In the case of `O=C(Cc1ccc(-c2ccccc2)cc1)NC(c1ccccc1)c1ccccc1`, the Potency is 25.1 µM (active).

Turning to `CC1Cc2ccccc2N1C(=O)CSc1nc2ccccc2o1` (stereo unspecified), the max response, negative = inhibition is -7.1%.

`O=C1OC(c2ccc(Cl)cc2)=N/C1=C\c1cccnc1`: the max response, negative = inhibition was -2.62%.

For `CCOC(=O)c1c(NC(=O)C2CCN(S(=O)(=O)c3ccc(Cl)cc3)CC2)sc2c1CCCC2`, the Potency is 15.8 µM (active).

In the case of `CN(C(=O)CSc1nc(C2CC2)nc2ccccc12)c1nc(-c2ccccc2)cs1`, the Potency was 3.16 µM (active).

Consider `O=C(O)c1c(CNCc2cccc(F)c2)c2ccccc2n1Cc1ccccc1`, for which the max response, negative = inhibition is 0.0489%.

With `Cc1cc(-c2csc(N)n2)c(C)n1-c1ccccc1`, the Potency was 25.1 µM (active).

As to `CCS(=O)(=O)c1ncc(N(Cc2ccc(F)cc2)Cc2ccco2)c(C(=O)Nc2cc(C)ccc2C)n1`, the max response, negative = inhibition was -19.1%.

For `Cc1ccc(N2CCN(C(=O)CCc3c(C)nc4c(c3C)c(=O)n(C)c(=O)n4C)CC2)c(C)c1`, the max response, negative = inhibition is 6.51%.

Turning to `Cc1ccc(-c2nn3c(=O)cc(CN4CCN(C(=O)Nc5cccc(C(F)(F)F)c5)CC4)nc3s2)cc1`, the max response, negative = inhibition is -9.63%.

For the origin of these results see PubChem BioAssay AID1476 (National Center for Advancing Translational Sciences (NCATS), 2009).
